Test results from PubChem BioAssay (NCI).
This is part of a sample that, as a whole, favours compounds with a hit. Of some 83,000 tested, about 20% had one in any assay.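 Testing used 96-well plates and a 48-hour single-concentration exposure. Example: -40 means 40% of the starting cells died.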 Values without a mark were called inactive. Calls of active or inactive are those of the source. Rule for the calls: active = growth percent below 10; inactive = the rest.

Experiments:
Assay in all cases: NCI-60 one-dose screen, 48 h (100 = growth as untreated, 0 = no growth, -100 = all killed)
Conditions in all cases: 10 µM unless noted
DU-145 prostate = tested on: DU-145 prostate
K-562 leukemia = tested on: K-562 leukemia
MALME-3M melanoma = tested on: MALME-3M melanoma
MDA-MB-231 breast = tested on: MDA-MB-231 breast
RXF 393 renal = tested on: RXF 393 renal
SF-268 CNS = tested on: SF-268 CNS
SF-295 CNS = tested on: SF-295 CNS
SF-539 CNS = tested on: SF-539 CNS
UACC-257 melanoma = tested on: UACC-257 melanoma
M14 melanoma = tested on: M14 melanoma

| SMILES | growth (DU-145 prostate) | growth (K-562 leukemia) | growth (MALME-3M melanoma) | growth (MDA-MB-231 breast) | growth (RXF 393 renal) | growth (SF-268 CNS) | growth (SF-295 CNS) | growth (SF-539 CNS) | growth (UACC-257 melanoma) | growth (M14 melanoma) |
| --- | --- | --- | --- | --- | --- | --- | --- | --- | --- | --- |
| Cn1cc(NC(=O)Nc2cc(C(=O)O)n(C)c2)cc1C(=O)O | 121% | 83.1% | 89.1% | 98.3% | 9.73% (active) | 122% | 99.4% | 103% | 106% | 108% |
| COc1cnc2c(c1)C(=O)c1c-2n(CCCn2ccnc2)c(=O)c2cc(F)ccc12 | -56.4% (active) | -4.93% (active) | -52.2% (active) | 5.66% (active) | -55.9% (active) | 3.73% (active) | -5.57% (active) | -60.6% (active) | -34.7% (active) | -39.9% (active) |
| CCCCCCCCCCOC(C)=O | 112% | 107% | 108% | 107% | 112% | 106% | 80% | 96.1% | 94% | 106% |
| O=C1C=CC(=O)N1c1ccccn1 | 111% | 94.5% | 124% | 102% | 126% | 99.1% | 105% | 99.8% | 105% | 105% |
| CCOC(=O)OCC(=O)[C@@]1(O)CC[C@H]2[C@@H]3CCC4=CC(=O)CC[C@]4(C)[C@H]3[C@@H](O)C[C@@]21C | 101% | 111% | 75.7% | 98.2% | 127% | 94% | 129% | 91.3% | 93.4% | 90.7% |
| Cc1[nH]c(=O)[nH]c(=O)c1CCSSCCc1c(C)[nH]c(=O)[nH]c1=O | 113% | 95.8% | 115% | 119% | 111% | 113% | 98.4% | 110% | – | 95.1% |
| COc1cc(OC)c2c(c1Cl)O[C@]1(C2=O)C(OCc2ccccc2)=CC(=O)C[C@H]1C | 14.7% | 2.98% (active) | -42.4% (active) | 12.9% | 0.23% (active) | 21.3% | -58% (active) | -16.4% (active) | – | 2.91% (active) |
| Cc1n(Cc2ccc3ccccc3c2)cc[n+]1Cc1ccc2ccccc2c1 | 35.2% | 10.2% | -20.9% (active) | -24.3% (active) | 3.41% (active) | 18.9% | 15.4% | 5.68% (active) | -28.5% (active) | -15.7% (active) |
| COc1ccc2c3c(ccc2c1)C(=O)/C(=C\O)CC3 | 111% | 82.7% | 135% | 102% | 119% | 93.6% | 107% | 96.4% | 101% | 122% |
| CCOc1cc(/C=C/C(=O)CC(=O)/C=C/c2ccc(OC(=O)CNCCN(CC)CC)c(OCC)c2)ccc1OC(=O)CNCCN(CC)CC | -44.3% (active) | -10.8% (active) | -39.9% (active) | 5.09% (active) | -79.4% (active) | 3.21% (active) | -18.4% (active) | -58.1% (active) | 23.6% | -14.5% (active) |
| O=C(c1ccc(Cl)cc1)c1ccc(Cl)cc1 | 108% | 98.2% | 129% | 124% | 103% | 104% | 102% | 107% | – | 114% |
| Oc1c(Cl)cc(Cl)c(Cl)c1Cc1c(O)c(Cl)cc(Cl)c1Cl | 28.2% | 4.84% (active) | -21.1% (active) | -13.5% (active) | 15.1% | 17.5% | -42.4% (active) | 21.4% | 9.73% (active) | 16.3% |
| CCCCCCCCCCCCCCCCCC1=NC(C)(CO)CO1 (stereo not given) | 102% | 80.7% | 91.5% | 88.8% | 102% | 98.6% | 88.5% | 97.7% | – | 95.8% |
| COc1ccc2[nH]c(=O)c(CNc3ccc(Nc4nccc(-c5ccc(Cl)cc5)n4)cc3)cc2c1 | 84.8% | 68.6% | 97.7% | 84.9% | 101% | 71.9% | 110% | 104% | – | 111% |
